{"source": "PubChem BioAssay (NCI)", "note": "This is part of a sample that, as a whole, favours compounds with a hit. Of some 79,000 tested, about 15% had one in any assay. Activity calls are given as the source filed them. Cut-off read from the data, not from the text of the source: active = growth inhibition above about 70%; inactive = the rest."}
{"experiment": "NCI Yeast Anticancer Drug Screen. Data for the cln2 rad14 strain (AID 165);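 note: 0% = growth equal to vehicle treated cultures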", "settings": "S. cerevisiae cln2 rad14 strain, at 50.0 µM, stronger effect = higher value", "procedure": "Growth inhibition of yeast strains with defined genetic alterations is measured as a screen for potential anti-cancer activity. Selected strains with alterations in DNA damage repair or cell cycle control were exposed to compounds and growth inhibition was measured relative to vehicle treated controls. The strain used in this assay is cln2 rad14"}
{"smiles": "CC(C)CCOC(=S)S", "growth inhibition": "-5.8% (inactive)"}
{"smiles": "COc1ccccc1C(=O)c1ccccc1", "growth inhibition": "-14.9% (inactive)"}
{"smiles": "Nc1nc(-c2ccc3c(ccc4ccccc43)c2)cs1", "growth inhibition": "-46.3% (inactive)"}
{"smiles": "CN(C)CCNC(=O)c1cccc2[nH]c(-c3ccncc3)nc12", "growth inhibition": "-19.9% (inactive)"}
{"smiles": "O=C(O)COc1ccc2ccccc2c1", "note": "(tested in a mixture with another compound)", "growth inhibition": "-37.7% (inactive)"}
{"smiles": "CCC(CC)C(=O)NC(=O)NC(N)=O", "growth inhibition": "-4.7% (inactive)"}
{"smiles": "CC1CCC2c3c([nH]c4ccccc34)C3C(=O)N(C4CCCCC4)C(=O)C3C2C1", "note": "(stereo not given)", "growth inhibition": "3.05% (inactive)"}
{"smiles": "COc1ccc(C(=O)c2ccc(OC)c3ccccc23)c2ccccc12", "growth inhibition": "-22.9% (inactive)"}
{"smiles": "CCCCCCCCCCCCCCCCCC(=O)N/N=C/c1ccc(Cl)cc1", "growth inhibition": "-15.4% (inactive)"}
{"smiles": "Fc1nc2nc(C(F)(F)F)[nH]c2nc1F", "growth inhibition": "-59.5% (inactive)"}
{"smiles": "Cc1nc2c(ccc3cc4ccccc4cc32)cc1N(CCO)CCO", "growth inhibition": "20.9% (inactive)"}
{"smiles": "CC(=O)N1C(=O)NC(=O)C1(C)C", "growth inhibition": "-18.5% (inactive)"}
{"smiles": "CNc1ccccc1C(N)=S", "growth inhibition": "-26.1% (inactive)"}
{"smiles": "CC1=C(c2cc(C(=O)Nc3cccc(Cl)c3)nc(NC#N)n2)Sc2ccccc2N1", "growth inhibition": "16.4% (inactive)"}
{"smiles": "COc1cc(C2[C@H]3C(=O)N(c4ccc(Cc5ccc(N6C(=O)[C@@H]7ON(c8ccccc8)C(c8cc(OC)c(OC)c(OC)c8)[C@@H]7C6=O)cc5)cc4)C(=O)[C@H]3ON2c2ccccc2)cc(OC)c1OC", "note": "(stereo not given in full)", "growth inhibition": "27.5% (inactive)"}
{"smiles": "C/C=C/C=N/NS(=O)(=O)c1ccc(C)cc1", "growth inhibition": "-45.4% (inactive)"}
{"smiles": "C/C(CC(=O)Nc1ccccc1C)=N/NS(=O)(=O)c1ccc(C)cc1", "growth inhibition": "19.3% (inactive)"}
{"smiles": "COc1cccc(NC(N)=O)c1", "growth inhibition": "-9.5% (inactive)"}
{"smiles": "CO[C@H]1C[C@H]2CC[C@@]1(C)C2(C)C", "growth inhibition": "-18.9% (inactive)"}
{"smiles": "O=C1c2ccccc2C(=O)N1N1C(=O)C2C3CCC(O3)C2C1=O", "note": "(stereo not given)", "growth inhibition": "15.9% (inactive)"}
{"smiles": "CCc1ccc(NC(=S)NC(=O)C(C)Oc2ccccc2)cc1", "note": "(stereo not given)", "growth inhibition": "15.1% (inactive)"}
{"smiles": "NC(=S)Nc1c(Cl)cc(Cl)cc1Cl", "growth inhibition": "8.6% (inactive)"}
{"smiles": "Cc1ccc(C2CC(c3ccc([N+](=O)[O-])cc3)=Nc3ccccc3S2)cc1", "note": "(stereo not given)", "growth inhibition": "14.7% (inactive)"}
{"smiles": "Cn1nc2c(c1-c1cccnc1)CCCc1ccccc1-2", "growth inhibition": "-15.4% (inactive)"}
{"smiles": "OC1c2ccccc2CC1Br", "note": "(stereo not given)", "growth inhibition": "-25.4% (inactive)"}
{"smiles": "CCCSS[C@H]1NC(=O)[C@H]1NC(=O)COc1ccccc1", "growth inhibition": "3.05% (inactive)"}
{"smiles": "CCn1cc(C(=O)CCP(=O)(OC)OC)c2ccccc21", "growth inhibition": "-12.8% (inactive)"}
{"smiles": "O=c1cc(-c2ccccc2)c2ccc(O)cc2o1", "growth inhibition": "3% (inactive)"}
{"smiles": "O=c1nc2oc(-c3ccccc3)cn2c(=O)n1-c1ncc(-c2ccccc2)o1", "growth inhibition": "22.4% (inactive)"}
{"smiles": "C=CCSc1nc2ccc(NCn3c(=S)sc4ccccc43)cc2s1", "growth inhibition": "47.1% (inactive)"}
{"smiles": "C=CCON(C)c1ccc([N+](=O)[O-])cc1[N+](=O)[O-]", "growth inhibition": "-43.9% (inactive)"}
{"smiles": "ClC1CC2CCC1C2Br", "note": "(stereo not given) (tested in a mixture with another compound)", "growth inhibition": "-31.9% (inactive)"}
{"smiles": "O=C1c2ccccc2C2CC1c1ccccc12", "note": "(stereo not given)", "growth inhibition": "-7.7% (inactive)"}
{"smiles": "CCC(=O)Oc1ccc(C(C)(C)CC(C)(C)C)cc1", "growth inhibition": "-7.05% (inactive)"}
{"smiles": "NC(=O)CCBr", "growth inhibition": "-20.4% (inactive)"}
{"smiles": "Nc1nc(-c2ccccc2)nc2[nH]ncc12", "growth inhibition": "-10.2% (inactive)"}
{"smiles": "CN(C)OC(=O)Nc1cccc([N+](=O)[O-])c1", "growth inhibition": "-82.8% (inactive)"}
{"smiles": "COc1ccc(N2C(=O)C3c4[nH]c5ccc(C)cc5c4C4CCC(C)CC4C3C2=O)cc1", "note": "(stereo not given)", "growth inhibition": "-6.9% (inactive)"}
{"smiles": "CC[N+](C)(CC)CCOC(=O)c1ccccc1Oc1ccc(C)cc1", "growth inhibition": "-11.8% (inactive)"}
{"smiles": "O=C(Nc1ccc(F)cc1)Nc1ccc(I)cc1", "growth inhibition": "15.4% (inactive)"}
